# Reference: PubChem BioAssay (NCI)
# Compounds without any hit were thinned out: in the full panel of roughly 83,000, 20% have a hit.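 96-well plates, one dose, 48 hours. Percent growth reported; active if below 10.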 Values without a mark were called inactive. The source made the active and inactive calls.
# Test system: HL-60(TB) leukemia
# Assay: NCI-60 one-dose screen, 48 h (100 = growth as untreated, 0 = no growth, -100 = all killed)
# Details: 10 µM unless noted
row,Compound,growth
1,CCCC/C(=N\N=C(N)N)c1ccc(F)cc1,-30.9% (active)
2,CNc1ccc(Br)cc1-c1n[nH]c(=O)[nH]c1=O,104%
3,Cc1ccc(S(=O)(=O)Nc2cc(Sc3ccccc3)c(O)c3ccccc23)cc1,-31.2% (active)
4,O=C1OC(c2ccc(-c3ccccc3)cc2)=C/C1=C/C=C/c1ccccc1,90.5%
5,COc1ccc(N=Cc2c(O)ccc3c2oc2cc(Cl)c(O)c(Cl)c23)cc1,86.6%
6,COc1ccc(C2C3(C#N)C(N)=NC(=C(C#N)C#N)C23C#N)cc1OC (stereo not given),107%
7,CN(c1ncccc1CNc1nc(Nc2ccc3c(c2)CC(=O)N3)ncc1C(F)(F)F)S(C)(=O)=O,-40% (active)
8,NC(=S)CN1CCOCC1,-12.8% (active)
9,CCN1C(=O)C2(Nc3ccccc3S2)c2cc(C)ccc21 (stereo not given),118%
10,CN(C)CCCNc1nc(-c2cccc(C(Cl)(Cl)Cl)c2)nc(C(Cl)(Cl)Cl)n1,105%
11,O=C(/C=C\c1ccc2c(c1)OCO2)/C=C/c1ccc2c(c1)OCO2,42.8%
12,C[C@@H](Oc1ccc(C(=O)NS(=O)(=O)C(C)(C)C)cc1C(F)(F)F)c1ccc(Oc2ccccc2)cn1,15.8%
13,CCOC(=O)c1c2c(n3c1NCC3)-c1ccccc1C2=O,86.8%
14,N#C/C(=C/c1c(O)ccc2ccccc12)C(N)=O,103%
15,COc1ccc(C(c2cc(OC)c(OC)c(OC)c2)N2CCN(Cc3ccccc3)CC2)cc1 (stereo not given),23%
16,COC1OCC(OS(=O)(=O)c2ccc(C)cc2)C(OC(=O)c2ccccc2)C1OC(=O)c1ccccc1 (stereo not given),25.4%
17,C/C(=N\NC(=O)CSc1nc2ccccc2c(=O)n1CCc1ccc(S(N)(=O)=O)cc1)c1ccc(Br)cc1,66.3%
18,CC(=O)OCC1=CC2OC(=O)C3=COC(OC4OC(CO)C(O)C(O)C4O)C1C32 (stereo not given),120%

row,Compound,growth
1,Oc1cc(O)c(Br)cc1Br,104%
2,COc1ccc(/C=C2\CCCC3=C2NC(C)=NC3c2ccc(OC)c(OC)c2)cc1OC (stereo not given),-6.62% (active)
3,CCc1ccc(Oc2c(-c3ccc(OCCc4cccc(C(F)(F)F)c4)cc3O)n[nH]c2C(F)(F)F)cc1,50.9%
4,COc1cccc(Cc2cc(-c3ccccc3)nn(CC(=O)c3ccccc3)c2=O)c1,69.4%
5,Cc1ccc(C(=O)/C(=C\c2ccc([N+](=O)[O-])cc2)S(=O)Cc2ccc(Cl)cc2)cc1 (stereo not given),33.9%
6,CN(C)Cc1c(-c2ccccc2)[nH]c2ccccc12,92.9%
7,O=C(OCc1ccc2c(Cl)cc(Cl)c(O)c2n1)N1CCN(C(=O)c2cc3ccccc3[nH]2)CC1,31%
8,N=C(N)c1ccc(-c2ccc(-c3ccc(F)cc3)s2)cc1,-56.1% (active)
9,Cn1cc(-c2noc(C(=O)c3cn(C)c4ncccc34)n2)c2ccccc21,98.6%
10,CCC1NC(=O)C(NC(=O)c2ncccc2O)C(C)OC(=O)C(c2ccccc2)NC(=O)C2CC(=O)CCN2C(=O)C(Cc2ccc(N(C)C)cc2)N(C)C(=O)C2CCCN2C1=O (stereo not given) (tested in a mixture with another compound),42.5%
11,CCOC(=O)CCCn1c(-c2ccccc2)cc(-c2ccccc2)c(C#N)c1=O,77.9%
12,O=C(O)c1ccc2c3c(ncnc13)-c1ccccc1C2=O,85.1%
13,C=C(C)[C@@H]1CC[C@]2(C)[C@H](C=CC3=C4C[C@@](C)(CO)CC[C@]4(C)CC[C@]32C)[C@@]1(C)CCCN,-58% (active)
14,CCN(CCNc1ccc(C)c2sc3ccccc3c(=O)c12)CC(C)(C)O,43.5%
15,COc1cccc(C(=O)NNC(=O)c2cccc3ccccc23)c1,97.8%
16,O=S(=O)(O)c1ccc(N=NSc2ccc3ccccc3c2)cc1,98.8%
17,Cn1ccnc1C(=O)/C=C/c1ccc(CC(=O)Nc2ccccc2)cc1,-27.2% (active)
